The source made the active and inactive calls. Unless noted, how the calls were made is not given here.
Assays:
[1] = system: Wnt5a (protein binding on small-molecule microarray); experiment: small molecules binding Wnt5a protein – biophysical, small-molecule microarray, 635/667 nm fluorescence, primary screen (AID 1142); details: 635 nm fluorescence, higher = more signal;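 further: fluorescence read at 667 nm with signal to noise per printed feature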
[2] = ATP-based viability of Huh7 replicon cells – cell-based, CellTiter-Glo luminescence, basal, 48 h, cytotoxicity control for HCV replication inhibitor project, primary screen (AID 1143); details: higher = more signal, called active from +8 up or from −8 down;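 further: Huh7 hepatoma cells carrying a hepatitis C replication reporter with no stimulus; test concentration not given here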
[3] = Pseudomonas biofilm growth suppression – PAO1 strain, BacTiter-Glo luminescence, LB-PBS, primary screen (AID 1144); details: P. aeruginosa PAO1 biofilm, 12 h, higher = more signal
[4] = basal CRE-LacZ reporter activity in PC12 – cell-based, unstimulated, primary screen (AID 1145); details: no forskolin, luminescence, 4.5 h, higher = more signal, called active from +8 up or from −8 down
[5] = forskolin-driven CRE-LacZ activity in PC12 – cell-based, CRE-LacZ reporter, forskolin-stimulated, primary screen (AID 1146); details: luminescence, 4.5 h, higher = more signal, called active from +8 up or from −8 down;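 further: PC12 cells with 6xCRE LacZ reporter stimulated by forskolin 10 µM; beta-galactosidase reporter signal reflecting CREB driven transcription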
[6] = biological target: Streptavidin (Streptomyces avidinii) (UniProt P22629); experiment: compounds binding control protein streptavidin – biophysical, small-molecule microarray, 635/667 nm fluorescence, artefact control for SMM compound annotation, primary screen (AID 1147); details: higher = more signal;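 further: signal reflects streptavidin binding to arrayed compounds as a control protein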
Streptavidin (Streptomyces avidinii), sequence (P22629 whole entry, looked up): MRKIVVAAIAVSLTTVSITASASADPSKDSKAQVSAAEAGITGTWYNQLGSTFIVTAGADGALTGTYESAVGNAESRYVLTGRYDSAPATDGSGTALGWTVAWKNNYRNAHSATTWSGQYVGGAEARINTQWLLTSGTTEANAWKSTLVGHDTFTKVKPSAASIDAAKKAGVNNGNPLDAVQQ

[7] = probe aInhba binding on compound microarray – biochemical, small-molecule microarray, 635/667 nm fluorescence, primary screen (AID 1148); details: higher = more signal;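 further: score merges 667nm spot fluorescence with signal-to-noise for antibody binding to printed compounds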
Torsin-1A (Homo sapiens) [8] = biological target: Torsin-1A (Homo sapiens) (UniProt O14656); experiment: TOR1A wild-type binding on microarray – cell lysate, small-molecule microarray, lysate, 635/667 nm, primary screen (AID 1149); details: COS7 hTOR1A-WT lysate, 635 nm fluorescence, higher = more signal
Torsin-1A (Homo sapiens), sequence (O14656 whole entry, looked up): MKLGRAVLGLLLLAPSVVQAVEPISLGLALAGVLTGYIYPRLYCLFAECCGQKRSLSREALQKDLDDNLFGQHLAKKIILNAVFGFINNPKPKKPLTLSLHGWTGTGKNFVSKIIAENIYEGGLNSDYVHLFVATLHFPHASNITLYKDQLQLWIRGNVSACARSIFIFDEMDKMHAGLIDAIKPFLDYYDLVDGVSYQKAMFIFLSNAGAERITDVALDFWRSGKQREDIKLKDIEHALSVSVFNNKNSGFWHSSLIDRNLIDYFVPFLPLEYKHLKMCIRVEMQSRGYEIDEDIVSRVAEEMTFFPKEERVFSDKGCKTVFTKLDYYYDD

Torsin-1A (Homo sapiens) [9] = biological target: Torsin-1A (Homo sapiens) (UniProt O14656); experiment: torsin A mutant lysate binding on microarrays – cell lysate, small-molecule microarray, COS7 lysate, 635/667 nm fluorescence, primary screen (AID 1150); details: COS7 hTOR1A mutant lysate, 635 nm fluorescence, higher = more signal;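 further: score pools 667 nm emission and signal to noise measuring lysate protein binding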
[10] = system: Sonic hedgehog protein (Shh); experiment: Sonic hedgehog microarray binding compounds – biochemical, small-molecule microarray, 635/667 nm fluorescence, primary screen (AID 1151); details: 635 nm fluorescence, higher = more signal;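 further: Shh protein binding to compounds spotted on small-molecule microarray slides; score combines spot fluorescence intensity with signal-to-noise across triplicate slides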
[11] = optical density shifts of acrAB sulA E. coli – strain DRC41, OD650, 48 h, E. coli filamentation inducer project, primary screen (AID 1152); details: higher = more signal, called active from +8 up or from −8 down;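 further: E. coli MC1000 strain DRC41 lacking acrAB efflux pump and sulA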
[12] = probe aLefty1 binding on compound microarray – biochemical, small-molecule microarray, 635/667 nm fluorescence, primary screen (AID 1153); details: higher = more signal;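 further: score merges spot fluorescence with signal-to-noise ratio from the scanned slide images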
[13] = plasmodial surface anion channel blockers, osmotic lysis – cell-based, P. falciparum Indochina, OD700, 1 h, primary screen (AID 1154); details: P. falciparum Indochina infected RBC osmotic lysis, higher = more signal, called active from +8 up or from −8 down
[14] = plasmodial surface anion channel blockers, osmotic lysis – cell-based, P. falciparum Indochina, OD700, 2 h, primary screen (AID 1155);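 further: lysis reports solute entry through the parasite surface anion channel PSAC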; details: P. falciparum Indochina infected erythrocytes, higher = more signal, called active from +8 up or from −8 down
[15] = changes in parasitized red cell lysis, either direction – P. falciparum Indochina, OD700, 3 h, PSAC antagonist project, primary screen (AID 1156); details: P. falciparum-infected erythrocytes, osmotic lysis, higher = more signal, called active from +8 up or from −8 down
[16] = plasmodial surface anion channel blockers, osmotic lysis – cell-based, P. falciparum Indochina, OD700, 18 h, primary screen (AID 1157); details: P. falciparum Indochina infected erythrocytes, osmotic lysis OD700, 18 h; higher = more signal, called active from +8 up or from −8 down
[17] = S6 kinase pathway phospho-S6 level changes – cell-based, A549, cytoblot, luminescence, serum-stimulated, primary screen (AID 1158); details: 5 h, higher = more signal;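 further: serum-stimulated A549 lung adenocarcinoma cells; signal is phosphorylated S6 detected by cytoblot immunostaining with HRP secondary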
[18] = biological target: NADPH oxidase 2 (Homo sapiens) (UniProt P04839); experiment: compounds shifting NOX2 Amplex Red fluorescence – cell-based, HEK293-NOX2, PMA-stimulated, NOX inhibitor project, primary screen (AID 1159); details: 45 min, higher = more signal, called active from +8 up or from −8 down; further: test concentration not given here
NADPH oxidase 2 (Homo sapiens), sequence (P04839 whole entry, looked up): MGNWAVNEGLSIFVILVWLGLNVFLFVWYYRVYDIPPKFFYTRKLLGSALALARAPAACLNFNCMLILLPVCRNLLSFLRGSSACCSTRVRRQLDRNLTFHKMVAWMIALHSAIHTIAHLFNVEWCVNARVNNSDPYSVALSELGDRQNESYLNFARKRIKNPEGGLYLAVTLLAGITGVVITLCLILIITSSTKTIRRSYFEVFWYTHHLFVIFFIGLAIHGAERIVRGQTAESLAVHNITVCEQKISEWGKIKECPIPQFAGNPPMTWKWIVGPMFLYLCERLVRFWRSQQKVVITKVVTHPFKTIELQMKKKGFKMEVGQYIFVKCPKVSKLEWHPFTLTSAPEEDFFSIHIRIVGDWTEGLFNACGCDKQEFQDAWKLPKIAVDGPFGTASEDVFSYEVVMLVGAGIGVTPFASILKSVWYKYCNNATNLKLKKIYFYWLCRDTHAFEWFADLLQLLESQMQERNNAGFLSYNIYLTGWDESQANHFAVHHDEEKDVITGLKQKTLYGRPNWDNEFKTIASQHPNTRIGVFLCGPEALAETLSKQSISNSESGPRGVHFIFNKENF

[19] = biological target: NADPH oxidase 4 (Homo sapiens) (UniProt Q9NPH5); experiment: compounds shifting NOX4 Amplex Red fluorescence – cell-based, HEK293-NOX4, tetracycline-induced, NOX inhibitor project, primary screen (AID 1160); details: HEK293-NOX4, Amplex Red H2O2 fluorescence, 45 min; higher = more signal, called active from +8 up or from −8 down
NADPH oxidase 4 (Homo sapiens), sequence (Q9NPH5 whole entry, looked up): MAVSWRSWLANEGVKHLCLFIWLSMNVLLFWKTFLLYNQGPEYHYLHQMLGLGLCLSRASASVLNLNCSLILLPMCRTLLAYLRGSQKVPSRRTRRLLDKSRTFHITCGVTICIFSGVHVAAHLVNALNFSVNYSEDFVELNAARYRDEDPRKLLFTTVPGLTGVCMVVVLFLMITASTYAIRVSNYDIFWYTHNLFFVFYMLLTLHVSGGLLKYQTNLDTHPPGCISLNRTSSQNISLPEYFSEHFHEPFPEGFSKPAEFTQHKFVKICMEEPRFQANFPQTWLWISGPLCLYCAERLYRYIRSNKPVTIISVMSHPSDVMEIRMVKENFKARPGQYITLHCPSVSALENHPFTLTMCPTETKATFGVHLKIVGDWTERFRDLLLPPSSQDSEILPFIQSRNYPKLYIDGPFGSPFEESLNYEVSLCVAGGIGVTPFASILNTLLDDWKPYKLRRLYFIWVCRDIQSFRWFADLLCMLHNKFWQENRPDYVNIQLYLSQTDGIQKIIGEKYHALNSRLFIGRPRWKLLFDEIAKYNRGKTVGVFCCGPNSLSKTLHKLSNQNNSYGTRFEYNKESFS

[20] = biological target: NADPH oxidase 5 (Homo sapiens) (UniProt Q96PH1); experiment: compounds shifting NOX5 Amplex Red fluorescence – cell-based, HEK293-NOX5, NOX inhibitor project, primary screen (AID 1161); details: HEK293-NOX5, ionomycin, 45 min, higher = more signal
NADPH oxidase 5 (Homo sapiens), sequence (Q96PH1 whole entry, looked up): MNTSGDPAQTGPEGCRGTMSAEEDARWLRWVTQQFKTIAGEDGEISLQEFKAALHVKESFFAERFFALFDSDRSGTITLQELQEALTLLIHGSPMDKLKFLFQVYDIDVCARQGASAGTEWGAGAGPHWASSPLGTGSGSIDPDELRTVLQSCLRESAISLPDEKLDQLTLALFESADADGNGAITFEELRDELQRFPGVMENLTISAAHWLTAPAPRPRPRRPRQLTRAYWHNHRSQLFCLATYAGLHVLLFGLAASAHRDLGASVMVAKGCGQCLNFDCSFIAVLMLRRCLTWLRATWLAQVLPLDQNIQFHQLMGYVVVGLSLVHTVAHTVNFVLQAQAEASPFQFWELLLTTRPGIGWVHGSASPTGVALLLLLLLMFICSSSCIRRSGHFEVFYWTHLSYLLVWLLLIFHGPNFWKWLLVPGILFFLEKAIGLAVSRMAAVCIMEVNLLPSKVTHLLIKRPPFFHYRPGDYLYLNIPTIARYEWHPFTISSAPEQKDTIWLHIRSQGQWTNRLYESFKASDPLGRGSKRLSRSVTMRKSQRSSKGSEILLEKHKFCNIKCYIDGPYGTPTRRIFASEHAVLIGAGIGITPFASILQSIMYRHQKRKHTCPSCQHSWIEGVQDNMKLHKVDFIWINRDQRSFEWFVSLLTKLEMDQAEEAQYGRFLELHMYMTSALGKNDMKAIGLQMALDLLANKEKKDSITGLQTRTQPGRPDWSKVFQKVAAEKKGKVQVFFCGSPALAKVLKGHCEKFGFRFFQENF

| SMILES | composite z-score [1] | z-score [2] | z-score [3] | z-score [4] | z-score [5] | composite z-score [6] | composite z-score [7] | composite z-score (Torsin-1A (Homo sapiens) [8]) | composite z-score (Torsin-1A (Homo sapiens) [9]) | composite z-score [10] | z-score [11] | composite z-score [12] | z-score [13] | z-score [14] | z-score [15] | z-score [16] | z-score [17] | z-score [18] | z-score [19] | z-score [20] |
| --- | --- | --- | --- | --- | --- | --- | --- | --- | --- | --- | --- | --- | --- | --- | --- | --- | --- | --- | --- | --- |
| CCCNC(=O)[C@@H]1c2ccccc2C(=O)N(Cc2ccccc2Cl)[C@H]1c1ccc(CO)cc1 | 0.4 | -1.44 (inactive) | 0.378 (inactive) | -0.412 (inactive) | -0.366 (inactive) | 0.802 | 0.264 | 0.174 | 0.461 | 1.9 | 2.47 (inactive) | 0.227 | 1.8 (inactive) | 0.0323 (inactive) | 0.621 (inactive) | -0.505 (inactive) | 0.335 | -0.988 (inactive) | 0.601 (inactive) | -0.33 |
| CN1C(=O)C2C=CC(C(O)C(c3ccccc3)c3ccccc3)N(NC(=O)OC(C)(C)C)C2C1=O (stereo not given) | 0.843 | -0.0027 (inactive) | 0.417 (inactive) | -0.136 (inactive) | 0.0964 (inactive) | 1.68 | 0.72 | -0.05 | 0.848 | -0.587 | -1.41 (inactive) | 0.771 | 1.41 (inactive) | 0.742 (inactive) | -0.343 (inactive) | 0.804 (inactive) | -1.16 | -0.343 (inactive) | -4.7 (inactive) | -1.76 |
| O=C1CCCC=C1C(O)CCOCc1ccccc1 (stereo not given) | -0.0912 | 0.056 (inactive) | 0.964 (inactive) | 0.11 (inactive) | 0.0483 (inactive) | 0.787 | -0.2 | 0.728 | 0.0645 | 0.307 | -1.7 (inactive) | -0.342 | 0.427 (inactive) | -0.127 (inactive) | 0.452 (inactive) | -0.118 (inactive) | -0.235 | 1.18 (inactive) | 0.45 (inactive) | -0.00615 |
| C[C@@H]1CCC2C(=O)N(Cc3ccccc3)C[C@@H](O)CN2[C@H]1c1ccc(Br)cc1 (stereo not given in full) | -0.412 | -2.02 (inactive) | -1.54 (inactive) | 2.28 (inactive) | -0.284 (inactive) | 0.398 | -0.0719 | 0.866 | 1.42 | 0.228 | -0.732 (inactive) | -0.0573 | 0.167 (inactive) | -0.875 (inactive) | -0.75 (inactive) | -0.567 (inactive) | 0.805 | 0.615 (inactive) | -0.146 (inactive) | -0.836 |
| O=C1[C@H]2[C@H]3[C@H](O)[C@H](O)CC(=NO[C@@H]4O[C@H](CO)[C@@H](O)[C@H](O)[C@H]4O)[C@H]3CC[C@H]2C(=O)N1Cc1ccc2c(c1)OCO2 | -0.228 | -0.402 (inactive) | 1.58 (inactive) | 0.525 (inactive) | -0.576 (inactive) | 0.595 | -0.0719 | 0.838 | 0.181 | -0.928 | 0.614 (inactive) | 0.122 | 15.5 (active) | 2.09 (inactive) | 0.0435 (inactive) | 1.04 (inactive) | -0.438 | -2.58 (inactive) | 0.514 (inactive) | 1.55 |
| O=C1[C@H]2[C@H]3[C@H](O)[C@H](O)CC(=NOCc4ccccc4)[C@@H]3CC[C@H]2C(=O)N1C1CCCCC1 | 0.0062 | -0.48 (inactive) | 0.774 (inactive) | 0.519 (inactive) | 0.182 (inactive) | -0.0498 | -0.533 | -0.0289 | -0.47 | -0.317 | -0.501 (inactive) | 0.056 | 2.79 (inactive) | 0.322 (inactive) | 0.28 (inactive) | 0.352 (inactive) | -0.206 | 1.56 (inactive) | 0.568 (inactive) | -0.818 |
| [N-]=[N+]=NCc1ccccc1C[C@]1(C(=O)NCc2ccccc2)N=C(c2ccc(OCCCO)cc2)O[C@H]1c1ccccc1N=[N+]=[N-] | 0.729 | -4.38 (inactive) | -0.144 (inactive) | 0.493 (inactive) | -0.951 (inactive) | 0.83 | -0.287 | -0.0818 | 0.334 | -0.46 | 0.0901 (inactive) | -0.7 | 30.6 (active) | 30.6 (active) | 2.72 (inactive) | 3.32 (inactive) | -0.275 | -0.349 (inactive) | -0.15 (inactive) | -1.66 |
| O=C(NN=C1C[C@@H](O)[C@@H](O)[C@@H]2[C@@H]3C(=O)N(c4ccc(F)cc4F)C(=O)[C@@H]3CC[C@@H]12)OCc1ccccc1 | -0.132 | 0.375 (inactive) | 1.21 (inactive) | 0.16 (inactive) | 0.829 (inactive) | 0.98 | -0.128 | 0.871 | 0.464 | -0.33 | 0.113 (inactive) | 0.0536 | 3.79 (inactive) | 0.326 (inactive) | -0.479 (inactive) | 0.0094 (inactive) | -0.849 | 1.56 (inactive) | 0.882 (inactive) | 0.0449 |
| CCc1cc2c(nc1CC)CCN(CCC(C)=NO[C@@H](C)c1cc(-c3c(C)cc(C)cc3C)no1)C2 | -0.0627 | -2.21 (inactive) | -0.626 (inactive) | 0.429 (inactive) | 0.446 (inactive) | 1.67 | -0.0762 | -0.233 | 0.0048 | 0.134 | 0.187 (inactive) | -0.192 | 4.75 (inactive) | 0.445 (inactive) | 1.41 (inactive) | 0.514 (inactive) | 0.549 | -2.21 (inactive) | -0.321 (inactive) | -2.75 |

Source: PubChem BioAssay
